# ELG1 genotoxic – inducers of genotoxicity in HEK293T ELG1-luciferase cells. Potency, µM (top dose mostly 46 µM), hits mostly activators. HEK293T ELG1-luciferase reporter, luminescence, 16 h. 1.3% of 330,000 active; further: nearly all actives have a fitted effect of over 60% in size
#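 Reporter readout depends on ELG1 protein level, which increases with genetic stress. After 16 hr compound exposure at 37 °C, luciferase activity was quantified using ONE-Glo.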
# ELG1 repair inh – ELG1-dependent DNA repair inhibition; HEK293T ELG1-luciferase reporter, luminescence, 16 h; DNA damage induced by 5-fluorouridine; Potency, µM (highest dose often 46.1 µM), hits mostly inhibitors; 2.3% of 330,000 active; further: nearly all actives have a fitted effect of over 55% in size
#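 Cells (2,000 per well) received 5-fluorouridine plus test compound or DMSO and were incubated 16 hr at 37 °C, 5% CO2. Luciferase activity was read by luminescence 30 min after ONE-Glo addition; signal suppression marked inhibition of damage-induced ELG1 function.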
# SMN2 splice up – increases expression of the SMN2 splice variant. 2.8% of 210,000 active. Potency, µM (titrated, usually from 46.1 µM), usual class: activators. HEK293 SMN2-luciferase splicing reporter, luminescence, 30-36 h; further: nearly all actives have a fitted effect of over 55% in size
#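 HEK293 cells carry an SMN2 […]–luciferase reporter in which exon 7 inclusion puts luciferase in frame. Cells were plated 10-12 h before compound addition, then incubated 30-36 h at 37C. ONE-Glo luminescence was read; sodium butyrate at 4.5 mM final served as control.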
# FLuc counter – inhibits or activates purified firefly luciferase, miR-21 counter-screen; AID 588342; Potency, µM (series often up to 57.5 µM), most hits filed as inhibitors; 6.9% of 360,000 active; purified FLuc, Km substrates, luminescence inhibition; further: nearly all actives have a fitted effect of over 55% in size
# Target sequence (P08659 whole entry, looked up): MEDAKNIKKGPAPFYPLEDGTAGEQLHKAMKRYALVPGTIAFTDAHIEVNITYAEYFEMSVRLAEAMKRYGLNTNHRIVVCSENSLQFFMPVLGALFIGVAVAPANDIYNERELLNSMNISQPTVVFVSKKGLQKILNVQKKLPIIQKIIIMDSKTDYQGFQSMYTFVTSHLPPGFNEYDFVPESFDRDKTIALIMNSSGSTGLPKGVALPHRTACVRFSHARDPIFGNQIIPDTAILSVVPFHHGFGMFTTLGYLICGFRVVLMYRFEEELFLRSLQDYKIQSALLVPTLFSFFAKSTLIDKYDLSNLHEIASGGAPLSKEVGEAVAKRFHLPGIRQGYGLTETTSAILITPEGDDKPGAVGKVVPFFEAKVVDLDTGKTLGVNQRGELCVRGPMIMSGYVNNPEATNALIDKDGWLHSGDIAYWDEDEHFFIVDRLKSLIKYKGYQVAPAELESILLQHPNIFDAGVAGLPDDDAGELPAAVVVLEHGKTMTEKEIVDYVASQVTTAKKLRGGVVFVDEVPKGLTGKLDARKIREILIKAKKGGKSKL
#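 Biochemical qHTS of compounds, final roughly 60 µM downward over six points, against 10 nM purified firefly luciferase using Km concentrations of substrates (10 uM D-luciferin, 10 uM ATP) in Tris acetate pH 7.5 buffer; luminescence output.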
# NPC1 promoter act – activates the NPC1 promoter; Huh7 NPC1 promoter luciferase reporter, 24 h; Potency, µM (top dose mostly 9.22 µM), actives largely listed as activators; 2.4% of 320,000 active; AID 485313; further: nearly all actives have a fitted effect of over 60% in size
#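 Cells: Huh7 expressing luciferase under the NPC1 promoter, 1500/well. Seeded 2 h, compound added, incubated 24 h at 37 °C. Luciferase reagent, 10 min ambient, then luminescence.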
# Rab9 promoter act – Rab9 promoter activation; 2.8% of 320,000 active; Potency, µM (doses to about 9.22 µM), usual class: activators; Huh7 Rab9 promoter-luciferase reporter, luminescence, 24 h; further: nearly all actives have a fitted effect of over 60% in size
#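 Luminescence read-out: Huh7 cells stably expressing Rab9-luciferase, treated 24 h with compound at 37 °C, then lysed with luciferase reagent for 10 min at ambient before reading.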
# Numbers stand for hits; . = inactive; ? = inconclusive; / = no result shown; [ ] = another dose, or the depositor's remark. In the library only some 9.2% were active in any assay of this set; here they are far more common. The call rests on the fitted dose curve; in most records, active means well fitted curve in the direction sought with a large enough effect; inconclusive means small, poorly fitted or top-dose-only effect, or another doubt; inactive means no such curve, though single readings can be large; an effect the other way counts as inactive or inconclusive.
SMILES,ELG1 genotoxic,ELG1 repair inh,SMN2 splice up,FLuc counter,NPC1 promoter act,Rab9 promoter act
Cc1sc(NC(=O)C2C3CCC(O3)C2C(=O)O)nc1-c1ccc(CC(C)C)cc1 (stereo not given),?,?,.,15µM,.,.
CN(C)S(=O)(=O)c1cccc(C(=O)Nc2n[nH]c(C(F)(F)F)n2)c1,.,.,/,.,.,.
CC(=O)N1c2ccccc2CC1C(=O)N1CCN(c2cccc(C)c2C)CC1 (stereo not given),/,/,/,.,/,/
Cc1nn(-c2ccccc2)c(C)c1/C=N/NC(=O)c1cc(C23CC4CC(CC(C4)C2)C3)[nH]n1,.,16µM,?,?,.,.
CCOC(=O)N1CCN(C(=O)C(C)N(c2ccc(Oc3ccccc3)cc2)S(C)(=O)=O)CC1 (stereo not given),.,6.51µM,.,.,.,.
Cc1noc(Cn2c(=O)c3ccccc3n(CC(=O)Nc3ccc(F)cc3F)c2=O)n1,/,/,/,.,/,/
O=C(N/N=C/c1ccc(O)cc1)c1ccncc1,.,.,/,.,.,.[1.84 µM]
CCOC(=O)c1ccc(NC(=O)c2ccc3c(c2)OCO3)cc1,.,?,.,?,.,?
COCCN(C(=O)c1ccccc1F)c1nc(-c2ccc(OC)cc2)cs1,.,.,/,?,?,.
Fc1cccc2sc(Nc3nnc(-c4ccccc4)o3)nc12,?,?,3.2µM,3µM,2.5µM,3.2µM
N#CC(C#N)=C(Nc1ccc(F)cc1)SCc1cccc(F)c1,.,?,.,.,?,.
O=C1NCCC/C1=N/Nc1cc(F)ccc1F,?,?,/,19µM,?,?
O=C(CSc1nnc(-c2cccnc2)n1Cc1ccco1)Nc1nc(-c2ccc(F)cc2)cs1,.,20.6µM,.,15.1µM,.,.
COc1ccc(OC)c(/C=N/NC(=O)c2ccc(=O)[nH]n2)c1,.,?,/,.,.,.
COC(=O)c1ccc(C(=O)OC)c(NC(=O)c2ccc(-c3ccccc3)s2)c1,/,/,?,.,/,/
O=c1c2c3c(sc2nc2n1CCCS2)CCCC3,.,?,.,19µM,?,?
CC(=O)NCCc1nc2cc(NC(=O)c3ccc(F)cc3)ccc2n1C,?,?,/,21µM,3.5µM,2µM
Cc1ccc(CNc2nc3ccccc3n2C)o1,?,?,/,?,?,2µM

# From PubChem BioAssay
